High-throughput results (PubChem)
Shown are actives, neighbours in structure and some others; about 3.7% of the full set was active somewhere.
tim23-1 inh: tim23-1 yeast growth inhibition | inhibition, % at 20 µM | AID 463212 | S. cerevisiae tim23-1 growth, BacTiter-Glo luminescence, 24 h | 1.3% of 330,000 active;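 active = growth inhibition of the mutant yeast at or above 50%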;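 also: temperature-sensitive mutant grown at 25 °C; plate controls were DMSO-treated mutant yeast for no effect and medium wells lacking yeast for full effect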
tim10-1 inh: inhibits growth of tim10-1 mutant yeast | S. cerevisiae tim10-1 ts strain growth, BacTiter-Glo, 24 h | inhibition, % at 20 µM | 2.2% of 330,000 active | AID 463190;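 active = inhibition of at least 40%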;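 also: mutant grown at 25 °C; 0% = DMSO wells with yeast and 100% = wells holding no yeast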
PfHsp90 set2: inhibits growth of yeast expressing Plasmodium falciparum Hsp90; S. cerevisiae expressing PfHsp90, BacTiter-Glo ATP, 48 h; yeast lacking PDR1 and PDR3 efflux regulators; inhibition, % at 9.4 µM; 0.32% of 310,000 active;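 active = every replicate shows inhibition above about 80%, whatever the replicate mean, limit read from the data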;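 also: 0% = DMSO neutral controls and 100% = 20 µM radicicol positive controls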
TIM10 inh: inhibits growth of TIM10 yeast strain | S. cerevisiae TIM10 strain growth, BacTiter-Glo luminescence, 24 h | inhibition, % at 10 µM | 1.4% of 330,000 active;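 active = inhibition of 40% or more at the single tested concentration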;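 also: wild-type TIM10 isogenic control strain grown at permissive 25 °C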
Rce1 inh: blocks yeast Ras-converting enzyme | 0.27% of 290,000 active | Q03530 | yeast membranes, quenched prenylated peptide cleavage fluorescence | calls only;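 active = fall in fluorescence gain of 50% or more versus controls, with final raw signal at or below 3038400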;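 also: plate controls were neutral control wells for no effect and wells lacking membranes for full effect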
Target sequence (Q03530 whole entry, looked up): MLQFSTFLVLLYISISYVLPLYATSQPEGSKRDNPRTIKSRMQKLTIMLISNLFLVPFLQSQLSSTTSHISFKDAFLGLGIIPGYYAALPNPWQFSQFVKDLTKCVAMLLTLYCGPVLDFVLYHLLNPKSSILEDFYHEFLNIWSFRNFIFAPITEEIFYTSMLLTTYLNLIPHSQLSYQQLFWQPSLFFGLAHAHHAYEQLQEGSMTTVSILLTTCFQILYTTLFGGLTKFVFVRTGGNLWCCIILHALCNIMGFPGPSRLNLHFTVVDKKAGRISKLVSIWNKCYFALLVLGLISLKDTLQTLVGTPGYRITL
tim10-1 confirm: tim10-1 yeast growth inhibition, confirmed; inhibition, % at 20 µM; 56% of 7,400 active; S. cerevisiae tim10-1 ts strain growth, BacTiter-Glo, 24 h; shares compounds with tim10-1 inh;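 active = inhibition of yeast growth at or above a set limit in either of two repeat tests at 20 µM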;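 also: tim10-1 mutant grown at permissive 25 °C to find synthetic lethal compounds; 0% = DMSO yeast wells and 100% = medium wells without yeast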
TIM10 conf: TIM10 yeast growth inhibition, confirmed | S. cerevisiae tim10 strain growth, BacTiter-Glo luminescence, 24 h | 63% of 4,600 active | inhibition, % at 10 µM | shares compounds with TIM10 inh | AID 463215;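 active = inhibition of yeast growth at or above a set limit in either of two replicates at 10 µM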;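 also: this counterscreen used the strain with wild-type TIM10; 0% = yeast with DMSO and 100% = medium wells lacking yeast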
tim23-1 conf: tim23-1 yeast growth inhibition, confirmed; 83% of 4,400 active; inhibition, % at 20 µM; AID 463218; S. cerevisiae tim23-1 growth, BacTiter-Glo luminescence, 24 h; shares compounds with tim23-1 inh;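 active = inhibition above about 39% in either of two replicate wells at 20 µM, limit read from the data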;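 also: temperature-sensitive tim23-1 mutant grown at 25 °C; 0% = DMSO wells with yeast and 100% = medium wells without yeast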
Active calls of the source: *; i = inactive; u = inconclusive; x = not tested or not shown.

SMILES | tim23-1 inh | tim10-1 inh | PfHsp90 set2 | TIM10 inh | Rce1 inh | tim10-1 confirm | TIM10 conf | tim23-1 conf
Cc1oc2c(c1C(=O)NCc1cccnc1)C(=O)c1ccccc1C2=O | 83* | 83* | x | 94* | i | 82* | 95* | 72*
CN(C)CCCN(C(=O)c1nc2ccccc2s1)c1nc2ccc(F)cc2s1 | 18 | -3 | -18 | 12 | i | x | x | x
CC1CCc2c(sc3ncnc(NCCCOC(C)C)c23)C1 (configuration not stated) | 43 | 40 | 6 | 13 | i | 10 | x | x
O=C(O)c1cccc(-n2sc3ccccc3c2=O)c1 | 9 | 1 | -3 | 2 | x | x | x | x
COc1cccc(-c2nc(NC(C)C)c3ccccc3n2)c1O | 55* | 57* | x | 27 | i | 45* | x | 52*
O=S(=O)(c1ccc(NCCCO)nc1)N1CCOCC1 | 15 | 10 | x | -2 | x | x | x | x
Cc1cc(N2CCCCC2)n2nc(C)c(-c3ccccc3)c2n1 | 50* | 43* | -34 | 20 | i | 33* | x | 47*
CC(Nc1nc(-c2ccccc2)nc2ccccc12)c1ccccc1 (configuration not stated) | 58* | 44* | 13 | 29 | i | -27 | x | 33
Cc1[nH]c2ccccc2c1N=Nc1ccc(F)cc1 | 70* | 63* | 14 | 30 | i | 30 | x | -88
CC(SC#N)C(=O)C12CC3CC(CC(C3)C1)C2 (configuration not stated) | 66* | 53* | -2 | 55* | i | 39* | 41* | 50*
COc1ccccc1Nc1c([N+](=O)[O-])cc(C)cc1[N+](=O)[O-] | -6 | -1 | 6 | -19 | i | x | x | x
CC(=O)c1cccc2c(O)c(C3=Nc4ccccc4C3=O)[nH]c12 | 88* | 73* | -25 | 63* | i | 57* | -28 | 90*
CCN(CC)c1ccc(/C=C/c2ccc3ccc(OC)cc3[n+]2CC)cc1 | 68* | 73* | 32 | 31 | i | 68* | x | 58*
O=S(=O)(c1ccccc1)N1CCN(c2ccnc3cc(Cl)ccc23)CC1 | 63* | 58* | 10 | 16 | i | 53* | x | 66*
O=c1[nH]c(Sc2ccc([N+](=O)[O-])cc2[N+](=O)[O-])nc2ccccc12 | 68* | 45* | 37 | 29 | i | 38* | x | 53*
CCc1ccc(S(=O)(=O)/N=C2\C=C(Nc3ccc(C(=O)O)cc3)C(=O)c3ccccc32)cc1 | 45 | 30 | -21 | 6 | i | x | x | x
COc1cccc(CN2CCN(C3CCOCC3)CC2CCO)c1 (configuration not stated) | 13 | -9 | 12 | -16 | i | x | x | x
CC(=O)Oc1ccc(-c2cccc(C(=O)OCC(=O)N(C)c3ccccc3)c2)cc1 | 50* | 46* | -3 | 21 | i | 34* | x | 37
CCOC(=O)c1sc(Nc2ccccc2)nc1C | 30 | 36 | 3 | 13 | i | x | x | x
Cc1cccc(-c2ccc3ncnc(NCc4cccs4)c3c2)c1 | 38 | 24 | -10 | 12 | x | x | x | x
CCOC(=O)c1c(N)sc2c1CCC(C)C2 (configuration not stated) | 22 | 38 | 11 | 14 | i | x | x | x
CCCCN(C(=O)C1CSC2(C)CCC(=O)N12)c1c(N)n(Cc2ccccc2)c(=O)[nH]c1=O (configuration not stated) | -14 | 4 | -7 | -6 | x | x | x | x
CCN1/C(=C/c2ccc3cc(C)ccc3[n+]2CC)Sc2ccc3sccc3c21 | 60* | 46* | 101* | 68* | x | 45* | 74* | 69*
COc1cccc(-c2c(C(=O)N/N=C/c3ccco3)nnn2-c2nonc2N)c1 | 7 | -5 | -1 | 7 | i | x | x | x
CC(C)(C)NC(=O)COC(=O)c1ccc(S(=O)(=O)N2CCCC2)cc1 | 7 | 5 | x | -11 | i | x | x | x
SMILES | tim23-1 inh | tim10-1 inh | PfHsp90 set2 | TIM10 inh | Rce1 inh | tim10-1 confirm | TIM10 conf | tim23-1 conf
COc1ccc(S(=O)(=O)N2CCC(C(=O)c3ccc4c(c3)OCCO4)CC2)cc1 | 59* | 55* | 1 | 60* | i | 55* | 55* | 55*
CC(=O)Oc1c(-c2ccc(Br)o2)oc2ccccc2c1=O | 65* | 53* | -27 | 73* | i | 60* | 78* | 86*
COC(=O)[C@]1(C)N[C@H](CN(C)C(=O)Nc2ccccc2)[C@@H]2C(=O)N(Cc3ccccc3)C(=O)[C@@H]21 | 9 | 8 | -4 | -3 | x | x | x | x
O=C(Nc1ccccc1Cl)c1ccc([N+](=O)[O-])o1 | 67* | 50* | -8 | 48* | i | 56* | 57* | 68*
COc1cc(NC(=O)c2ccc([N+](=O)[O-])o2)ccc1NC(=O)c1cccs1 | 59* | 46* | -50 | 32 | i | 39* | x | -14
Cn1c(CN2CCCC2)c(C#N)c2ccccc21 | 9 | 13 | -4 | 3 | i | x | x | x
Cc1ccccc1/C=C1\C(=O)Nc2ccc(F)cc21 | 53* | 44* | -27 | 26 | i | 38* | x | 61*
Clc1cccc(Cl)c1/C=C/c1nc2ccccc2[nH]1 | 85* | 45* | 11 | 65* | u | 34* | 53* | 88*
Cc1cccc(OCCN2CSC(=S)N(C)C2)c1 | 59* | 42* | -27 | 26 | i | 14 | x | 76*
Cc1ccc2nc(N3CCN(C(=O)CCCC(=O)O)CC3)nc(-c3ccccc3)c2c1 | 29 | 25 | -7 | 21 | i | x | x | x
COC(=O)c1cc(=O)n(-c2ccccc2)c(=Nc2ccccc2)s1 | 73* | 51* | 4 | 18 | i | 43* | x | 52*
COc1ccc(CC(=O)NCc2nc(-c3ccccc3)no2)cc1 | 17 | 12 | x | -4 | i | x | x | x
O=C1Nc2ccccc2/C1=N\N=C\C1=C(N2CCOCC2)C(=C\c2ccccc2)/CC1 | 58* | 61* | 6 | 47* | i | 52* | 36* | 51*
Cc1ccccc1OCC(=O)O/N=C(\N)Cc1cccs1 | 26 | 34 | x | 33 | i | x | x | x
Fc1ccccc1-c1nc(NC2CCCC2)c2ccccc2n1 | 67* | 52* | -28 | 52* | i | 50* | 48* | 75*
CCCCn1c(N)c(N(C)C(=O)c2cc3c(F)cccc3s2)c(=O)[nH]c1=O | 48 | 14 | -7 | 12 | x | x | x | x
O=C(/C=C/c1ccccc1)Nc1cccnc1Oc1ccccc1F | 26 | 29 | 5 | 18 | i | x | x | x
CCOc1ccc(-c2nc(N)ncc2-c2ccccc2)c(O)c1 | 20 | 23 | x | 22 | i | x | x | x
O=C(Nc1ccc(N2CCOCC2)cc1)c1ccc([N+](=O)[O-])o1 | 55* | 55* | -67 | 26 | i | 29 | x | 58*
